# Compounds without any hit were thinned out: in the full panel of roughly 83,000, 20% have a hit.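 Plates (96-well) were seeded with cells, treated with compound at one concentration, and incubated for 48 hours before percent growth was determined.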 Active and inactive are the calls of the source. Rule for the calls: active = growth percent below 10; inactive = the rest.
# Test system: SF-539 CNS
# Test: NCI-60 one-dose screen, 48 h (100 = growth as untreated, 0 = no growth, -100 = all killed)
# Conditions: 10 µM
row,Compound,growth
1,COc1ccc(N2N=C(c3ccc4c(c3)OCCO4)CC2c2cccc(NC(=O)CCCNS(=O)(=O)c3ccc(F)cc3)c2)cc1 (configuration not stated),77.7% (inactive)
2,COc1cc(/C=N/NC(=O)c2ccc3nc(-c4ccc(Cl)cc4)[nH]c3c2)cc(OC)c1OC,-95.7% (active)
3,O=C(N=Nc1c(O)[nH]c2ccc(Br)cc12)c1ccc2nc(-c3ccccc3)[nH]c2c1,-97.9% (active)
4,COc1ccccc1[C@H]1C(C(=O)c2ccc(Cl)cc2)C2(N[C@@H]1c1ccccc1)C(=O)Nc1ccc(Cl)cc12 (some centres not stated),-16.6% (active)
5,O=c1cc(-c2ccccc2)oc2cc(OCCCNCc3ccccc3)cc(O)c12,-97.3% (active)
6,O=C1Nc2cc(-c3ccc(NC(=O)c4cccs4)cc3)ccc2/C1=C/c1ccc[nH]1,83.9% (inactive)
7,O=C(c1ccc(O)cc1)C1[C@H](c2ccc(Br)cc2)[C@@H](c2ccccc2)NC12C(=O)Nc1ccccc12 (some centres not stated),41.2% (inactive)
8,C=C1CCC2C3(C)COC(c4ccccc4F)OC3CCC2(C)C1C/C=C1/C(=O)OCC1O (configuration not stated),-87.5% (active)
9,C=C1CCC2C3(C)COC(c4c(F)cccc4F)OC3CCC2(C)C1C/C=C1/C(=O)OCC1O (configuration not stated),-92.2% (active)
10,COc1cccc(/C=C2\N=C(C)N(CCc3ccc(S(N)(=O)=O)cc3)C2=O)c1,99.8% (inactive)
11,C=C1CCC2C3(C)COC(c4cccc(F)c4)OC3CCC2(C)C1CC(O)C1=CCOC1=O (configuration not stated),84.8% (inactive)
12,Cn1cc(-c2cc(N)n3nc(-c4c[nH]c5ccc(Br)cc45)cc3n2)c2cccnc21,-97.7% (active)
13,C=C1CCC2C3(C)COC(c4c(F)cccc4F)OC3CCC2(C)C1CC(O)C1=CCOC1=O (configuration not stated),57% (inactive)
14,Brc1ccc(/C=C/c2n(Cc3ccc4ccccc4c3)c3ccccc3[n+]2Cc2ccc3ccccc3c2)cc1,-98.4% (active)
15,O=C(Nc1ccc(I)cc1)Nc1nc2ccc([N+](=O)[O-])cc2s1,-99.7% (active)
16,O=C(N/N=C/c1ccc(B(O)O)o1)c1[nH]c2ccc(Br)cc2c1-c1ccccc1,-33.4% (active)
17,CONC[C@]1(C)C=C2C(=O)[C@](C)(O)C3(CC3)C(C)=C2[C@H]1O,-80.5% (active)
18,O=C(Nc1cccc(-c2cn(-c3ccc4oc(=O)ccc4c3)nn2)c1)Nc1cc(C(F)(F)F)cc(C(F)(F)F)c1,19.1% (inactive)
19,CCCCCCCCCCCCCCCCCCCC(=O)NCCc1c[nH]c2ccc(OC(=O)CCCC(=O)OCCOOCCOOCCOOCCOOCCOOCCOOCCOOCCOOCCOOCCOOCCOOCCOC)cc12,-32.9% (active)

row,Compound,growth
1,COc1ccc(/C(C)=N/N=C2C(=O)N(C)c3ccc(Br)cc32)cc1S(N)(=O)=O,43.3% (inactive)
2,N#Cc1c(NC(=O)c2ccc(C(F)(F)F)cc2C(F)(F)F)sc2c1CCC(=O)C2,-80.2% (active)
3,CNCc1cccc2c1OCCCCCC[C@@](C)(O)CC1(CC1)S(=O)(=O)c1ccc(cc1)-c1cnc(N)c(n1)C(=O)N2,-98.9% (active)
4,COc1cc(OC(F)(F)F)ccc1C(=O)Nc1sc2c(c1C#N)CCC(=O)C2,8.76% (active)
5,Nc1n[nH]c2cccc(C#Cc3cccc(NC(=O)Nc4cc(C(F)(F)F)cc(C(F)(F)F)c4)c3)c12,-73% (active)
6,N#Cc1c(-c2ccc(F)cc2)nc(SCc2ccc([N+](=O)[O-])cc2)nc1N1CCOCC1,26.2% (inactive)
7,CC1=N/C(=C\c2ccc(N(C)C)cc2)C(=O)N1CCc1ccc(S(N)(=O)=O)cc1,98% (inactive)
8,CN(CCF)c1ccc(/C=C/C(=O)c2ccc(N)cc2O)cc1,83.5% (inactive)
9,O=C(c1ccc(Cl)cc1)C1[C@H](c2ccccc2Br)[C@@H](c2ccccc2)NC12C(=O)Nc1ccccc12 (some centres not stated),13.5% (inactive)
10,O=C(Nc1cc(Cl)cc(Cl)c1)Nc1cc(Cl)cc(Cl)c1,-46.2% (active)
11,O=C(c1ccc(O)cc1)C1[C@H](c2ccc(Br)cc2)[C@@H](c2ccccc2)NC12C(=O)Nc1ccc(Br)cc12 (some centres not stated),-17.8% (active)
12,COc1ccccc1[C@H]1C(C(=O)c2ccc(O)cc2)C2(N[C@@H]1c1ccccc1)C(=O)Nc1ccc(Br)cc12 (some centres not stated),51.8% (inactive)
13,CN1CCN(c2ccc(C(=O)/C=C/c3ccc(C#N)cc3)cc2)CC1,56.3% (inactive)
14,CC(C)(C)Nc1nc2cc(Cl)c(Cl)cc2nc1S(C)(=O)=O,47.3% (inactive)
15,COc1cc(/C=C/C(=O)c2cc(OC)c(OC)c(OC)c2)ccc1Oc1nc(Nc2ccc(F)cc2)nc(N(C)C)n1,-80.6% (active)
16,C=C1CCC2C3(C)COC(c4cc(F)cc(F)c4)OC3CCC2(C)C1C/C=C1/C(=O)OCC1O (configuration not stated),-90.9% (active)
17,Cc1cc(C(F)(F)F)ccc1C(=O)Nc1sc2c(c1C#N)CCC(=O)C2,-79.9% (active)
18,N#Cc1c(Cl)nc(SCc2ccc(F)cc2)nc1-c1ccc(F)cc1,91.9% (inactive)

# Reference: PubChem BioAssay (NCI)
